Records with an inconclusive call do not appear. Activity calls are given as the source filed them. The call rests on the fitted dose curve; in most records, active means well fitted cell-killing curve with a large enough effect; inconclusive means small, poorly fitted or top-dose-only effect, or effect the other way; inactive means no such curve, though single readings can be large or run the other way.

The nature of test [1]: Quantitative High-Throughput drug screen in 47 multiple myeloma cell lines against the NCATS MIPE library collection: XG6_PLB cell viability assay (AID 1919865). Further: nearly all actives have a fitted effect of over 40% in size. In outline: (§1)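 qHTS format: cells plated (500/well), pin-dosed with MIPE 4.0 compounds, kept 48 h at 37 °C. Readout was CellTiter-Glo luminescence, median RLU.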
Test [2] can be described thus: Quantitative High-Throughput drug screen in 47 multiple myeloma cell lines against the NCATS MIPE library collection: UTMC2_PLB cell viability assay (AID 1919868). Further: nearly all actives have a fitted effect of over 55% in size. Conditions: CellTiter-Glo ATP luminescence, 48 h; viability (% of DMSO control): at 45.8 µM (top of the series). The essentials: as §1
Test [3] is described as follows: Quantitative High-Throughput drug screen in 47 multiple myeloma cell lines against the NCATS MIPE library collection: RPMI8226_ATCC cell viability assay (AID 1919871). Further: nearly all actives have a fitted effect of over 30% in size. In outline: as §1
Test [4] in a line: Quantitative High-Throughput drug screen in 47 multiple myeloma cell lines against the NCATS MIPE library collection: OPM2_DSMZ cell viability assay (AID 1919872). Further: nearly all actives have a fitted effect of over 30% in size. The essentials: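 CellTiter-Glo ATP luminescence gave viability after 48 h compound treatment at 37C of 500 multiple myeloma cells per well. Normalisation used DMSO-only wells as 100% and media-only wells as 0% viability; primary qHTS of approved and investigational drugs.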

A short description of test [5]: Quantitative High-Throughput drug screen in 47 multiple myeloma cell lines against the NCATS MIPE library collection: PE2_PLB cell viability assay (AID 1919869). Further: nearly all actives have a fitted effect of over 35% in size. In outline: as §1
Test [6] can be described thus: Quantitative High-Throughput drug screen in 47 multiple myeloma cell lines against the NCATS MIPE library collection: VP6_DJ cell viability assay (AID 1919867). Further: nearly all actives have a fitted effect of over 40% in size. The essentials: as §1
Test [7] in a line: Quantitative High-Throughput drug screen in 47 multiple myeloma cell lines against the NCATS MIPE library collection: PCM6_Riken cell viability assay (AID 1919870). Further: nearly all actives have a fitted effect of over 30% in size. In outline:
as §1

Test [8] in a line: Quantitative High-Throughput drug screen in 47 multiple myeloma cell lines against the NCATS MIPE library collection: XG1_PLB cell viability assay (AID 1919866). Further: nearly all actives have a fitted effect of over 35% in size. The essentials: as §1
Potency means the concentration at half of the fitted maximal effect.

Consider `O=C(Nc1cccc(C(F)(F)F)c1)Nc1cc(S(=O)(=O)NC2CC2)ccc1-c1ccsc1`, for which the Potency in test [1] is 23.5 µM (active); in test [2], 18.7 µM (active); in test [3], 13.2 µM (active); in test [4], 3.72 µM (active).

For the compound `O=C(O)CCNc1cc(N2CCc3ccccc3CC2)nc(-c2ccccn2)n1`, the Potency entry in test [1], in test [3] and in test [4] was “inactive” in each case.

Regarding `O=C(Nc1cccc2c(=O)cc(-c3nn[nH]n3)oc12)c1ccc(OCCCCc2ccccc2)cc1`, the Potency was 26.4 µM (active) in test [1], 14.8 µM (active) in test [2] and 26.4 µM (active) in test [5].

Consider `C[C@H](c1ccc(F)cc1CCCC(=O)O)N(c1cc(F)ccc1F)S(=O)(=O)c1ccc(Cl)cc1`, for which the Potency was 2.64 µM (active) in test [1], 3.72 µM (active) in test [6], 14.8 µM (active) in test [2] and 6.62 µM (active) in test [7].

Regarding `CCC[C@@H](NC(=O)[C@@H]1[C@H]2CCC[C@@H]2CN1C(=O)[C@@H](NC(=O)[C@@H](NC(=O)c1cnccn1)C1CCCCC1)C(C)(C)C)C(=O)C(=O)NC1CC1`, the Potency in test [8] is 14.8 µM (active). In addition, the Potency result in test [2] was “inactive”.

Turning to `Nc1nc(Cl)nc2c1ncn2[C@@H]1O[C@H](CO)[C@@H](O)[C@H]1F`, the Potency in test [1] is 0.0235 µM (active); in test [6] it was 0.187 µM (active); in test [2], 0.332 µM (active); in test [5], 0.418 µM (active); in test [3], 2.35 µM (active).

`C[C@@H](NC(=O)c1ncnc(N)c1Cl)c1ncc(C(=O)Nc2cc(C(F)(F)F)c(Cl)cn2)s1`: the Potency was 10.5 µM (active) in test [8], 20.9 µM (active) in test [6] and 13.2 µM (active) in test [3].

`Cc1ccc(NC(=O)c2cccc(N(C)C)c2)cc1NC(=O)c1ccc(O)cc1`: the Potency in test [8] is 0.0469 µM (active); in test [6], 0.469 µM (active); in test [2], 0.332 µM (active); in test [5] it was 18.7 µM (active); in test [7] it was 0.418 µM (active). The Potency result in test [3] is “inactive”.

In the case of `c1ccc(CNc2nc(N3CCOc4ccccc43)nc3c2CCCC3)cc1`, the Potency result in test [1], in test [8] and in test [7] was “inactive” each time.

With `O=C(Nc1ncc(SCCN2CCCC2)s1)[C@]1(c2ccc(S(=O)(=O)C3CC3)cc2)C[C@@H]1C1CCCCC1`, the Potency in test [8] is 8.33 µM (active); in test [6], 9.35 µM (active); in test [7] it was 8.33 µM (active).

Take `CC[C@H]1OC(=O)[C@H](C)[C@@H](O[C@H]2C[C@@](C)(OC)[C@@H](O)[C@H](C)O2)[C@H](C)[C@@H](O[C@@H]2O[C@H](C)C[C@H](N(C)C)[C@H]2O)[C@](C)(O)C[C@H](C)C(=NOCOCCOC)[C@H](C)[C@@H](O)[C@]1(C)O`: the Potency entry in test [1], in test [8], in test [2], in test [5] and in test [4] was “inactive” in each case. Besides, in test [3], the Potency was 4.69 µM (active).

Take `Cc1cn([C@@H]2C[C@@H](O)[C@H](CO)O2)c(=O)[nH]c1=O`: the Potency result in test [1], in test [6], in test [2], in test [5], in test [7] and in test [3] was “inactive” in each case. Moreover, the Potency entry in test [4] is “inactive”.

On to `CC(C)=CCCC(C)=CCCC(C)=CCCC(C)=CCCC(C)=CCCC(C)=CCCC(C)=CCCC(C)=CCCC(C)=CCO`, for which the Potency result in test [1], in test [8], in test [2], in test [3] and in test [4] was “inactive” in each case.

As for `NCc1c[nH]c(=S)n1[C@H]1CCc2c(F)cc(F)cc2C1`, the Potency in test [1] is 18.7 µM (active); in test [8], 9.35 µM (active); in test [5], 16.6 µM (active); in test [7], 2.96 µM (active); in test [3], 26.4 µM (active).

Regarding `NC[C@H]1O[C@H](O[C@@H]2[C@@H](O)[C@@H](O[C@H]3O[C@H](CO)[C@@H](O)[C@H](N)[C@@H]3O)[C@H](N)C[C@@H]2N)[C@H](O)[C@@H](O)[C@H]1O`, the Potency entry in test [1], in test [7] and in test [4] was “inactive” each time. Also, the Potency in test [6] was 16.6 µM (active).

Take `CN1CCN2c3ncccc3Cc3ccccc3C2C1` (centres undefined): the Potency entry in test [1], in test [2], in test [5], in test [3] and in test [4] was “inactive” in each case.

On to `C[C@@]1(C(=O)Nc2ccc(F)nc2)CCCN1c1nc(Nc2cc(C3CC3)[nH]n2)c2cccn2n1`, for which the Potency in test [1] was 0.0332 µM (active); in test [8], 0.0743 µM (active); in test [2], 0.0118 µM (active); in test [5] it was 11.8 µM (active); in test [4], 7.43 µM (active).

In the case of `NC(=O)c1ncn([C@@H]2O[C@H](CO)[C@@H](O)[C@@H]2O)n1`, the Potency entry in test [1], in test [8], in test [5], in test [7], in test [3] and in test [4] was “inactive” throughout.

Consider `C#CCN(C)CC1=Cc2ccccc2Oc2ccccc21`, for which the Potency result in test [1], in test [8], in test [7], in test [3] and in test [4] was “inactive” in each case.

(Values after PubChem BioAssay (NCATS).)
